Screens: PubChem, several laboratories
BoNT-F LC inh = BoNT/F light chain protease inhibitors, primary screen, biochemical, flow cytometry, MLPCN library. AID 588497, 2011. hit rate 0.22% among 360,000. inhibition, % at 10 µM. Botulinum neurotoxin type F light chain protease (Clostridium botulinum). Multiplex microsphere protease cleavage assay; in the data active = inhibition above about 35%, passing the limit was not always enough; inconclusive = no clear call, values can overlap the other calls; also: plate controls were buffer without enzyme for full effect and enzyme alone for no effect
BoNT A protease = BoNT/A light chain protease inhibitors, primary screen, biochemical, flow cytometry, MLPCN library | inhibition, % at 10 µM | hit rate 0.17% among 360,000 | Botulinum neurotoxin type A light chain protease (Clostridium botulinum A str. ATCC 3502) | multiplex microsphere protease substrate cleavage; also: plate controls were buffer without enzyme for full effect and enzyme alone for no effect
VHR inh abs = VHR1 phosphatase inhibitors, primary screen, biochemical, absorbance, uHTS. hit rate 0.52% among 290,000. inhibition, % at 13.3 µM. recombinant VHR phosphatase, pNPP absorbance. Dual specificity protein phosphatase 3 (Homo sapiens), P51452. AID 1654, 2009; in the data active = inhibition above about 50%
Bead autofluor = counter-screen for toxin protease inhibitors: compound fluorescence. compound autofluorescence counterscreen, microsphere flow cytometry; active compounds read high. fluorescence intensity (test concentration not listed). hit rate 3.1% among 360,000; in the data active = fluorescence intensity above about 16000; inconclusive = no clear call, values can overlap the other calls
MazF activator = activators of E. coli MazEF toxin-antitoxin RNase, primary screen, biochemical, fluorescence, uHTS; FAM/BHQ RNA-DNA oligo cleavage fluorescence, 5 h; hit rate 0.32% among 350,000; activation, % at 20 µM; in the data active = activation above about 50%
Anthrax LF inh2 = Bacillus anthracis LF protease inhibitors, primary screen, biochemical, multiplex microsphere, MLPCN library. hit rate 0.12% among 360,000. inhibition, % at 10 µM. multiplex microsphere protease cleavage assay. AID 588501, 2011. Lethal factor (Bacillus anthracis), P15917; also: plate controls were buffer without enzyme for full effect and enzyme alone for no effect
Target sequence (P15917 whole entry, looked up): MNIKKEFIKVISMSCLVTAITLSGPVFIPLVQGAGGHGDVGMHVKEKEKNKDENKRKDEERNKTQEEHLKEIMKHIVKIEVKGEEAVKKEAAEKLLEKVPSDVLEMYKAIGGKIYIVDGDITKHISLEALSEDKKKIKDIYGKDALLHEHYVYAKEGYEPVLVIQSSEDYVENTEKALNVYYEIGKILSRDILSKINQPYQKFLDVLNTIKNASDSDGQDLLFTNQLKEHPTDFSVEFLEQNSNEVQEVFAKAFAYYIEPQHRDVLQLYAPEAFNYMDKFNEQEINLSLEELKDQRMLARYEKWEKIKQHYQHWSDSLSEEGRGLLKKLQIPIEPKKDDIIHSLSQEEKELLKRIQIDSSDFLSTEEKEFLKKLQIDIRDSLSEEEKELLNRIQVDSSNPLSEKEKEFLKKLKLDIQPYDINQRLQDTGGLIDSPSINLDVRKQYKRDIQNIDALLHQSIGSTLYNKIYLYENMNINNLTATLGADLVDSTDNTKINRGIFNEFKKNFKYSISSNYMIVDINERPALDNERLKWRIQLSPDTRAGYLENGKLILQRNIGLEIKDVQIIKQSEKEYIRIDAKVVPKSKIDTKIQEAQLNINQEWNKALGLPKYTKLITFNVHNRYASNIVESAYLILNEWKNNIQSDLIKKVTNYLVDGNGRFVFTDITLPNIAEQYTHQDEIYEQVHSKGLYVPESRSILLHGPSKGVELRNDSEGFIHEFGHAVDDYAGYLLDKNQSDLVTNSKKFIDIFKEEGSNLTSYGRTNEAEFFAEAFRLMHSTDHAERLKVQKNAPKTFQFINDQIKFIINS
Starred values were filed as active, the others as inactive. This is a sample that favours compounds with a hit; in the whole collection about 4.1% have one here. Rule as the data show it, unless noted: active = inhibition above about 30%; inconclusive = no clear call, values can overlap the other calls; inactive = below that.

Screening CCOC(=O)C1=CNS(=O)(=O)NC1c1ccc2ccccc2c1 (stereo not drawn) returned BoNT-F LC inh -2, BoNT A protease 0, Bead autofluor 2940, MazF activator 9 and Anthrax LF inh2 6.
OC[C@@H]1CN(Cc2ccco2)C[C@H](n2cnc3c(N4CCOCC4)ncnc32)O1 was read as BoNT-F LC inh 4, BoNT A protease 0, Bead autofluor 3848 and Anthrax LF inh2 1.
O=C(Cn1c(CC(=O)N2CCCC2)nc2ccccc21)NCc1ccccc1 was read as BoNT-F LC inh -3, BoNT A protease -1, VHR inh abs 3, Bead autofluor 24078*, MazF activator -1 and Anthrax LF inh2 0.
`Cc1ccc(NC(=O)C(CC(C)C)NC(N)=O)cc1Cl` (stereo not drawn) gave BoNT-F LC inh -3, BoNT A protease 0, VHR inh abs 8, Bead autofluor 2250, MazF activator 4 and Anthrax LF inh2 0.
For O=C(O)C1CCCN1S(=O)(=O)c1ccc2[nH]c(=O)c(=O)[nH]c2c1 (stereo not drawn) the results were BoNT-F LC inh -6, BoNT A protease -2, VHR inh abs 10, Bead autofluor 25018*, MazF activator 7 and Anthrax LF inh2 -3.
CC(C)(C)NC(=O)CSc1nc(Cc2ccccc2)nc2ccccc12 was read as BoNT-F LC inh inconclusive, BoNT A protease -2, VHR inh abs 26, Bead autofluor 3973, MazF activator 11 and Anthrax LF inh2 -20.
N#C/C(=C/c1ccc(N2CCOCC2)o1)c1nc2ccccc2[nH]1 was read as BoNT-F LC inh 126*, BoNT A protease -5, VHR inh abs 53*, Bead autofluor 11009, MazF activator 428* and Anthrax LF inh2 -1.
Screening O=C(O)CCCCCNC(=O)c1ccc(C(=O)NCCCCCC(=O)O)cc1 returned BoNT-F LC inh -1, BoNT A protease 0, VHR inh abs 16, Bead autofluor 4778, MazF activator 3 and Anthrax LF inh2 -3.
c1nc2sc3c(c2c2nnnn12)CCCC3 was read as BoNT-F LC inh 5, BoNT A protease 1, VHR inh abs 18, Bead autofluor 12972, MazF activator -1 and Anthrax LF inh2 -2.
Screening Fc1ccccc1CCNc1c2c(nc3ncnn13)CCCC2 returned BoNT-F LC inh -7, BoNT A protease 0, VHR inh abs 30, Bead autofluor 4110, MazF activator 3 and Anthrax LF inh2 -6.
Cc1ccc(SCCC(=O)OC(C)C(=O)Nc2ccccc2)cc1 (stereo not drawn) was read as MazF activator 0.
O=C(Cc1nnc(NC(=O)Nc2ccccc2)s1)NCc1ccccc1 was read as BoNT-F LC inh -3, BoNT A protease -1, VHR inh abs 58*, Bead autofluor 2476, MazF activator -5 and Anthrax LF inh2 -1.
For COC(=O)c1ccc(C(=O)OC)c(NC2=NS(=O)(=O)c3ccccc32)c1 the results were BoNT-F LC inh -2, BoNT A protease -2, VHR inh abs -2, Bead autofluor 23866*, MazF activator 0 and Anthrax LF inh2 -7.
Screening COc1ccc(N(CC(=O)N/N=C/c2cccnc2)S(=O)(=O)c2ccccc2)c(OC)c1 returned BoNT-F LC inh 11, BoNT A protease 0, VHR inh abs 53*, Bead autofluor 5188, MazF activator 5 and Anthrax LF inh2 -1.
CC(=O)Nc1ccc2c(c1)Cc1c(F)cccc1-2 was read as BoNT-F LC inh -1, BoNT A protease 0, Bead autofluor 3626, MazF activator -10 and Anthrax LF inh2 -4.
CN(C)N1C(N)=C(C#N)C(c2cccc([N+](=O)[O-])c2)C2=C1CC(C)(C)CC2=O (stereo not drawn) was read as BoNT-F LC inh 4, BoNT A protease -3, VHR inh abs -35, Bead autofluor 3852, MazF activator 7 and Anthrax LF inh2 0.
Screening CC(=O)c1ccc(NC(=O)COC(=O)CCC(=O)c2cccs2)cc1 returned BoNT-F LC inh -3, BoNT A protease -1, VHR inh abs -2, Bead autofluor 9166, MazF activator 2 and Anthrax LF inh2 -2.
Screening Cc1c2c(nc3c(C(=O)NC4CCCC4)cnn13)CCCC2 returned BoNT-F LC inh -4, BoNT A protease -2, VHR inh abs 31, Bead autofluor 16888*, MazF activator 4 and Anthrax LF inh2 -5.
`Cc1cc2oc(C(=O)N(Cc3ccco3)C3CCS(=O)(=O)C3)cc(=O)c2cc1Cl` (stereo not drawn) gave BoNT-F LC inh 3, BoNT A protease 0, VHR inh abs 5, Bead autofluor 23579*, MazF activator 8 and Anthrax LF inh2 3.
`O=C(Cc1ccccc1Cl)Nc1cc(S(=O)(=O)N2CCOCC2)ccc1N1CCOCC1` gave BoNT-F LC inh 0, BoNT A protease 2, Bead autofluor 7917, MazF activator 5 and Anthrax LF inh2 -10.
Screening COc1cc2ncnc(NCc3ccccc3)c2cc1OC returned BoNT-F LC inh -4, BoNT A protease 0, VHR inh abs 14, Bead autofluor 2424, MazF activator 7 and Anthrax LF inh2 0.
`O=C(c1ccc(F)cc1)C(C(=O)N1CCCCC1)n1ccccc1=O` (stereo not drawn) gave BoNT-F LC inh -3, BoNT A protease 0, VHR inh abs 15, Bead autofluor 3321, MazF activator 7 and Anthrax LF inh2 2.
CC1(C)Cc2c(sc3nc(-c4cc5ccccc5o4)n(N)c(=O)c23)CO1 was read as BoNT-F LC inh 4, BoNT A protease inconclusive, VHR inh abs -5, Bead autofluor 21859*, MazF activator 9 and Anthrax LF inh2 -1.
`COc1ccc(CN2CCCC(C(=O)N3CCc4ccccc4C3)C2)cc1OC` (stereo not drawn) gave BoNT-F LC inh 2, BoNT A protease -1, VHR inh abs 59*, Bead autofluor 4174, MazF activator 4 and Anthrax LF inh2 0.
`Cc1nc2ccccc2c(=O)n1-c1cccnc1` gave BoNT-F LC inh 4, BoNT A protease inconclusive, VHR inh abs -10, Bead autofluor 21722*, MazF activator -10 and Anthrax LF inh2 -2.
`CS(=O)(=O)N(CC(=O)N1CCOCC1)c1ccc2c(c1)OCO2` gave BoNT-F LC inh -7, BoNT A protease 0, VHR inh abs 7, Bead autofluor 3082, MazF activator 5 and Anthrax LF inh2 0.
Screening CC1(c2ccc3c(c2)OCCO3)NC(=O)N(CC(=O)Nc2ccccc2F)C1=O (stereo not drawn) returned BoNT-F LC inh inconclusive, BoNT A protease 3, Bead autofluor inconclusive, MazF activator -6 and Anthrax LF inh2 -4.
